# Data as given in PubChem BioAssay (EPA / NIEHS).
# “And” between values parts separate entries of the source, which are not always exact repeats. Equal entries are not always repeated. Results filed as inconclusive are left out. Some structures have more than one record in an assay (separate samples or runs), and their calls can disagree. The source made the active and inactive calls. Rule for the calls, unless noted: active = hit-call score of the fitted dose curve at least 0.9, where 1 is the maximum; inconclusive = response in the unintended direction; inactive = score below 0.9.
# Legend:
# [1] = target: human Dopamine Transporter (DAT), SLC6A3 (gene 6531) (UniProt Q01959); test: NVS_TR_hDAT: NovaScreen (NVS) Transporter Assay for human Dopamine Transporter (DAT) (AID 2283374);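 note: activity means loss of bound radioligand signal relative to DMSO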
# Procedure, shortened: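 Duplicate single-point screening at 25 uM preceded concentration-series follow-up of actives. Binding was measured by competitive displacement of a radioligand from DAT protein, filter-counted by scintillation 1 h after dosing. Decrease relative to DMSO taken as activity.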
# [2] = target: human Norepinephrine Transporter (NET), SLC6A2 (gene 6530) (UniProt P23975); test: NVS_TR_hNET: NovaScreen (NVS) Transporter Assay for human Norepinephrine Transporter (NET) (AID 2283377);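 note: cell-free membrane protein extracted from CHO cells expressing human NET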;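 for AC50: displacement of radioligand from human NET seen as loss of scintillation signal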
# Procedure, shortened: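 Single-concentration duplicate screen at 25 uM, then concentration-response for actives; displacement of specific radioligand from human NET in CHO membrane extracts, filter-based scintillation detection at 1 h relative to DMSO.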
# [3] = target: Peroxisome proliferator-activated receptor gamma (Homo sapiens) (UniProt P37231); test: NVS_NR_hPPARg: NovaScreen (NVS) Nuclear Receptor Binding Assay for human Peroxisome Proliferator-activated Receptor gamma (PPARg) (AID 2283370)
# Procedure, shortened: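 Chemicals were tested first in duplicate at 25 uM, then in concentration series if active. Binding to cell-free PPARg protein was measured by fluorescence polarization after 2 h, with loss of signal scored against DMSO.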
# [4] = target: Estrogen receptor beta (Homo sapiens) (UniProt Q92731); test: OT_ER_ERbERb_1440: Odyssey Thera (OT) 24-hour HEK293T Protein-Complementation Assay for Estrogen Receptor-beta/-beta Homodimer (AID 2283380);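 note: fluorescence gain from ER beta LBD homodimer complementation read by laser scanning cytometry; scored as signal increase over DMSO baseline for both agonists and antagonists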
# Procedure, shortened: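 Fluorescence increase, nuclear for agonists or whole-cell for antagonists, relative to DMSO vehicle, quantified by laser scanning cytometer after fixation and Draq5 staining. Readout from 24 h treatment of HEK293T cells carrying complementation-paired ER beta LBD (aa 310-547).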
# [5] = tested on: rat Norepinephrine Transporter (NET), gene 83511; test: NVS_TR_rNET: NovaScreen (NVS) Transporter Assay for rat Norepinephrine Transporter (NET) (AID 2283373)
# Procedure, shortened: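 Competitive radioligand displacement at the rat NET using forebrain membrane preparations, 1 h incubation, filter-based scintillation readout. Primary testing in duplicate at a single 25 uM concentration; confirmed actives retested across concentrations.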
# [6] = target: rat Serotonin Transporter (SERT), Slc6a4 (gene 25553) (UniProt P31652); test: NVS_TR_rSERT: NovaScreen (NVS) Transporter Assay for rat Serotonin Transporter (SERT) (AID 2283375)
# Procedure, shortened: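 Filtration-based radiodetection quantified loss of specific radioligand binding in rat forebrain membranes after 1 hour of chemical exposure, relative to DMSO. Chemicals were first tested in duplicate at 25 uM.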
# [7] = target: Agonist Androgen Response Element (ARE), AR (gene 367) (UniProt P10275); test: OT_AR_ARELUC_AG_1440: Odyssey Thera (OT) 24-hour CHO-K1 Luciferase Assay for Agonist Androgen Response Element (ARE) (AID 2283379)
# Procedure, shortened: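 Readout: luciferase bioluminescence from CHO-K1 ARE-luc cells, measured 24 h post-dosing; agonism = increased mean luminescence vs DMSO controls, fitted in positive direction.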
# [8] = target: Estrogen receptor (Homo sapiens) (UniProt P03372); test: OT_ERa_GFPERaERE_0480: Odyssey Thera (OT) 8-hour HeLa Transcription Induction Assay for Estrogen Receptor (AID 2283381; active = hit-call score of the fitted dose curve at least 0.9, where 1 is the maximum; inactive = score below 0.9)
# Procedure, shortened: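 Fluorescence microscopy with high-content image analysis measures ERE-driven GFP induction in HeLa cells at 8 h post-dose. Increases fitted against DMSO baseline.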
# [9] = target: Estrogen receptor (Homo sapiens) (UniProt P03372); test: OT_ERa_GFPERaERE_0120: Odyssey Thera (OT) 2-hour HeLa Transcription Induction Assay for Estrogen Receptor (AID 2283382)
# Procedure, shortened: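 Fluorescence-microscopy images of the GFP-ERα/ERE reporter, scored by high-content image algorithms, give the readout. HeLa exposure lasted 2 h, and only signal increase over DMSO was fitted.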
# [10] = target: mouse Estrogen Receptor alpha (Era), Esr1 (gene 13982) (UniProt P19785); test: NVS_NR_mERa: NovaScreen (NVS) Nuclear Receptor Binding Assay for mouse Estrogen Receptor alpha (Era) (AID 2283378);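 note: hit means loss of bound radioligand signal relative to DMSO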
# Procedure, shortened: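 Extracted mouse Era incubated with tritiated or iodinated radioligand plus test chemical, 18 h. Bound fraction separated on filters, counted by scintillation. DMSO = negative control/baseline; duplicate single-point at 25 uM, then concentration-response follow-up.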
# Chain of rat Serotonin Transporter (SERT), Slc6a4 (gene 25553) (P31652 whole entry, looked up): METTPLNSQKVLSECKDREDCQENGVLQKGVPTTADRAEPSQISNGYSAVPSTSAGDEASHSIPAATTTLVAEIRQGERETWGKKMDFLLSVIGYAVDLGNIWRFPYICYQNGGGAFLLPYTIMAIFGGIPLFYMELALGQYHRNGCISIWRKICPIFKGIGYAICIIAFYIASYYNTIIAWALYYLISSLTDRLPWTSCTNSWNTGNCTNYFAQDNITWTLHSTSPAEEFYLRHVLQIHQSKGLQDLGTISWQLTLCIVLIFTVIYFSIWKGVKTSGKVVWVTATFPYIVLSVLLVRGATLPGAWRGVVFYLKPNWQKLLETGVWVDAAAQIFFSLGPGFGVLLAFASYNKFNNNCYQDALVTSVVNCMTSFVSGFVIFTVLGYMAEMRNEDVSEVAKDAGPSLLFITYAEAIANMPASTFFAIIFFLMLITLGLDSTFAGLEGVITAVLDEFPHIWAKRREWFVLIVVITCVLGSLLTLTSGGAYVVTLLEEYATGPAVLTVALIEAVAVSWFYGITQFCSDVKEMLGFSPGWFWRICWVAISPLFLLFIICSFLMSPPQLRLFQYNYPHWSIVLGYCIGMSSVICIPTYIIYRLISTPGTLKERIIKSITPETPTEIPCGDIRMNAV
# Chain of Estrogen receptor (Homo sapiens) (P03372 whole entry, looked up): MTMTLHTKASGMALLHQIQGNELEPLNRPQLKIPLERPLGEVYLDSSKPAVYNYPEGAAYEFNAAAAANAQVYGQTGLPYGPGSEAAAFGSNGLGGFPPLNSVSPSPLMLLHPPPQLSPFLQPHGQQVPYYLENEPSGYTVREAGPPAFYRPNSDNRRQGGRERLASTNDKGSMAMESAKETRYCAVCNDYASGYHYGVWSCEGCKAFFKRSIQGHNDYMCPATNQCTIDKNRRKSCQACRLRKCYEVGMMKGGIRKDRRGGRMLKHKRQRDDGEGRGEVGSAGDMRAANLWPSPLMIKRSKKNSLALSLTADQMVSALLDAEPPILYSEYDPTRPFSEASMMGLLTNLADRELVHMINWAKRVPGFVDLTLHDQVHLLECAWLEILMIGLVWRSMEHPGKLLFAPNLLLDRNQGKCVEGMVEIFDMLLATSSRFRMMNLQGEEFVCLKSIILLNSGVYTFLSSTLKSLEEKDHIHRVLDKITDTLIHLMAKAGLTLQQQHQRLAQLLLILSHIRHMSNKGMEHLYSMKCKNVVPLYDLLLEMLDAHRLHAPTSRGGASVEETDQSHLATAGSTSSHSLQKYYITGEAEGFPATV
# Chain of human Dopamine Transporter (DAT), SLC6A3 (gene 6531) (Q01959 whole entry, looked up): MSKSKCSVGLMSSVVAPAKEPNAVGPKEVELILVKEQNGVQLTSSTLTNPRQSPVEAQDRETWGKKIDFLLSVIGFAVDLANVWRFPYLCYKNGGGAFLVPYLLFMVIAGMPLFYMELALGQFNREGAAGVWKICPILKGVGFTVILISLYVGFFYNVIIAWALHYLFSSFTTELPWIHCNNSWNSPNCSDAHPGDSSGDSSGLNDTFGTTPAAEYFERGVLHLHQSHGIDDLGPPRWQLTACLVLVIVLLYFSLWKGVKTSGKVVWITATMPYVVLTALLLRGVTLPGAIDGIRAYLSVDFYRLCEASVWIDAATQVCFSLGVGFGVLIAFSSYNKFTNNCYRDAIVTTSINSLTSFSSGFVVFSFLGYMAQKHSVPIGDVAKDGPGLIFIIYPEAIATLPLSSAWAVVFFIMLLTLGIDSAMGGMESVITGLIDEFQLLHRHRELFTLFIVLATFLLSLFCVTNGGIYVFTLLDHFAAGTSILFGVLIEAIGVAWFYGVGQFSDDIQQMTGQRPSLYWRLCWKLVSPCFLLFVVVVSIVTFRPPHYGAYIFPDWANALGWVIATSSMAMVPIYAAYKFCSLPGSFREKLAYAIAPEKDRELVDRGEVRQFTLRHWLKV
# Chain of Agonist Androgen Response Element (ARE), AR (gene 367) (P10275 whole entry, looked up): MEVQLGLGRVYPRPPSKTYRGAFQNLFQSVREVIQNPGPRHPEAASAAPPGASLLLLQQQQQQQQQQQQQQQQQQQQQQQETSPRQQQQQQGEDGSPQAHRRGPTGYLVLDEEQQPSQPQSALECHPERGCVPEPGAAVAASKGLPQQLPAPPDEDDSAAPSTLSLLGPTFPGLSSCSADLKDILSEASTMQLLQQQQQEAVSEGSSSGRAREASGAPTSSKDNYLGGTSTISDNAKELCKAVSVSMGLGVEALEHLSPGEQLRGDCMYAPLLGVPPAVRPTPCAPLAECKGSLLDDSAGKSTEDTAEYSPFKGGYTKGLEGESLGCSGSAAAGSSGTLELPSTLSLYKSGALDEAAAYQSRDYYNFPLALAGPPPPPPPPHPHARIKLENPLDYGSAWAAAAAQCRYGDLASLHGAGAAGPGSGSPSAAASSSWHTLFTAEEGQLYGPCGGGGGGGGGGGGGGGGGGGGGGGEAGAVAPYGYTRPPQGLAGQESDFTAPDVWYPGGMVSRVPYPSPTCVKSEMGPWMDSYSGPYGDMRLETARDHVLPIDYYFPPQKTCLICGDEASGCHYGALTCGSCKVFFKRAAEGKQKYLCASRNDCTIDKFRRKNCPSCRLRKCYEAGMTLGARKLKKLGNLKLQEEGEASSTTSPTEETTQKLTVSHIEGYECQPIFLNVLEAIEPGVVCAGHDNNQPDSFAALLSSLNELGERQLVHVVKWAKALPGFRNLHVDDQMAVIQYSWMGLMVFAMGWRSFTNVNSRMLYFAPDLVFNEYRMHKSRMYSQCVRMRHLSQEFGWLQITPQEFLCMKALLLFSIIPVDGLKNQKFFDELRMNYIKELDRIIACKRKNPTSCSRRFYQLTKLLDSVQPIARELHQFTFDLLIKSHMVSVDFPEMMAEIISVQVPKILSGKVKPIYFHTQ
# Chain of Peroxisome proliferator-activated receptor gamma (Homo sapiens) (P37231 whole entry, looked up): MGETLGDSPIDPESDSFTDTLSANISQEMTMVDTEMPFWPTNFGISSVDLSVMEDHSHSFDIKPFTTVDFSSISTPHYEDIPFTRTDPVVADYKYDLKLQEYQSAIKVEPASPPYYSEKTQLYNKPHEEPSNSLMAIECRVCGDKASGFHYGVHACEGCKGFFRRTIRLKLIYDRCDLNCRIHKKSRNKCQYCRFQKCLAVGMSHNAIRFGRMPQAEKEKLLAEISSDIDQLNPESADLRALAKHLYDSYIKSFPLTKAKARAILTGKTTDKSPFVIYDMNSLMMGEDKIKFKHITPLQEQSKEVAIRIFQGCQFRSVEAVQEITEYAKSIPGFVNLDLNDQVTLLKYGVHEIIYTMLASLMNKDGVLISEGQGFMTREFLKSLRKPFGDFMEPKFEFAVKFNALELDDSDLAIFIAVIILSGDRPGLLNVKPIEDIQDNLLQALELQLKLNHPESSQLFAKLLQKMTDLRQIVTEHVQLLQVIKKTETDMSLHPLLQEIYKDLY
# Chain of mouse Estrogen Receptor alpha (Era), Esr1 (gene 13982) (P19785 whole entry, looked up): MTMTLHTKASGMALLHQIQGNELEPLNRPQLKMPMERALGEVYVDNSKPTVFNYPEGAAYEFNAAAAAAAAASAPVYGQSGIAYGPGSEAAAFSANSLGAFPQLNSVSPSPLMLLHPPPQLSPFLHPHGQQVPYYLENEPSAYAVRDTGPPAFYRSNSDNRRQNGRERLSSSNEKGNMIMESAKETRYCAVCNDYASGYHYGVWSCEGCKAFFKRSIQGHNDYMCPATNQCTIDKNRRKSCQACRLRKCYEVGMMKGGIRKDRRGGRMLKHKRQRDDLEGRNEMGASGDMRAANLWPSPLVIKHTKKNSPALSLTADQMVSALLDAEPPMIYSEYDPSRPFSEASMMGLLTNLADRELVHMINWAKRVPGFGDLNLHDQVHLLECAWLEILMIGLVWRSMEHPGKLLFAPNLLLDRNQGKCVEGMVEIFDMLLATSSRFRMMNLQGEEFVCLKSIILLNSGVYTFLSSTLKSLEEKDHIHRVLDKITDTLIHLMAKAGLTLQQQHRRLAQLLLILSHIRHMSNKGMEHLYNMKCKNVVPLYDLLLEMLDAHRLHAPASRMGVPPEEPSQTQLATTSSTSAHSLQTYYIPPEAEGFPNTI
# Chain of human Norepinephrine Transporter (NET), SLC6A2 (gene 6530) (P23975 whole entry, looked up): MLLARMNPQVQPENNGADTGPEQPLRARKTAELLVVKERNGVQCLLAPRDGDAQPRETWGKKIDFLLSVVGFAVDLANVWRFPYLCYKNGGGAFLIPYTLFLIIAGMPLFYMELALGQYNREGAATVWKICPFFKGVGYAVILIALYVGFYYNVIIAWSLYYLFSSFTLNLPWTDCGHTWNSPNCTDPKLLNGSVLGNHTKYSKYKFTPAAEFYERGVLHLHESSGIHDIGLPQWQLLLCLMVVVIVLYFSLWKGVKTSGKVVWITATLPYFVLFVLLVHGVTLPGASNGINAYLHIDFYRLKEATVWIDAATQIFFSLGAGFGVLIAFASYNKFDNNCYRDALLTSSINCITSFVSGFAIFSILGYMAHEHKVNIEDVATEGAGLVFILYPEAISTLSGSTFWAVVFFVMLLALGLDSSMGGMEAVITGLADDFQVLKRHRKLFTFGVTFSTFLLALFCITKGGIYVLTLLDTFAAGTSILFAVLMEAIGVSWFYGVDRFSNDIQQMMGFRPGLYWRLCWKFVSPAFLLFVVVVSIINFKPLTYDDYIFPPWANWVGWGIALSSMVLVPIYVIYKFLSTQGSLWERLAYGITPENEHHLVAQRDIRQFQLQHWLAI
# Chain of Estrogen receptor beta (Homo sapiens) (Q92731 whole entry, looked up, the tested form may be a part): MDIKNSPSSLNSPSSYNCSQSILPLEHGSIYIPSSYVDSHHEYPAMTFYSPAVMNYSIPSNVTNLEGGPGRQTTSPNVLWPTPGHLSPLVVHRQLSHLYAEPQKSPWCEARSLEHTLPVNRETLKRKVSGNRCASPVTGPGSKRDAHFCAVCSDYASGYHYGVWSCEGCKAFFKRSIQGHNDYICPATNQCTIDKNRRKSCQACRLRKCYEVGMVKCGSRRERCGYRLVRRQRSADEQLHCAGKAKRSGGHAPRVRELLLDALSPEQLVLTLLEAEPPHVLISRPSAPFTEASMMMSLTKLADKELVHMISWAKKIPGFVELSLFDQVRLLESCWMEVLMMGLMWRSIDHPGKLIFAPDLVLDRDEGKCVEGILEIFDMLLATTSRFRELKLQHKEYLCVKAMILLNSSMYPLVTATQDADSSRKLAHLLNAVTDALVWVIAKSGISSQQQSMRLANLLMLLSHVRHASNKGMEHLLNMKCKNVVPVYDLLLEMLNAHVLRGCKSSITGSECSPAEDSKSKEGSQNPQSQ
compound,measurement,setting,value
CN(C)c1ccc(C(=C2C=CC(=[N+](C)C)C=C2)c2ccccc2)cc1,AC50,[1],6.41 µM (active) and 3.13 µM (active)
same,AC50,[2],18.3 µM (active) and 5.15 µM (active)
CCCCCc1ccc(O)cc1,AC50,[1],6.09 µM (active)
same,AC50,[2],14.6 µM (active)
CC(C)[C@@H]1CC[C@@H](C)C[C@H]1O,outcome,[3],inactive
same,outcome,[4],inactive
CCCCCCCCCCCC,AC50,[3],0.401 µM (active)
same,outcome,[3],inactive
O=C(CCCN1CCC(O)(c2ccc(Cl)cc2)CC1)c1ccc(F)cc1,outcome,[5],inactive
same,outcome,[4],inactive
CN(C)CCOC(c1ccccc1)c1ccccc1,AC50,[5],2.98 µM (active)
same,AC50,[6],12.6 µM (active)
same,outcome,[7],inactive
same,outcome,[4],inactive
same,outcome,[8],inactive
same,outcome,[9],inactive
Cc1cc(C(=C2C=CC(=Nc3ccc(S(=O)(=O)O)cc3)C=C2)c2ccc(Nc3ccc(S(=O)(=O)O)cc3)cc2)cc(S(=O)(=O)O)c1N,outcome,[3],inactive
same,outcome,[7],inactive
same,outcome,[4],inactive
same,outcome,[8],inactive
same,outcome,[9],inactive
CCC(C)c1ccccc1O (centres undefined),outcome,[3],inactive
same,outcome,[4],inactive
CN(Cc1cnc2nc(N)nc(N)c2n1)c1ccc(C(=O)N[C@@H](CCC(=O)O)C(=O)O)cc1,AC50,[1],6.69 µM (active)
same,outcome,[2],inactive
same,outcome,[10],inactive
same,outcome,[7],inactive
same,outcome,[4],inactive
same,outcome,[8],inactive
same,outcome,[9],inactive
CCOC(OCC)C(=O)c1ccccc1,AC50,[1],7 µM (active)
CCCCCCCCCCCCOC(=O)c1cc(O)c(O)c(O)c1,outcome,[3],inactive
same,AC50,[10],12400 nM (active)
same,AC50,[4],11.9 µM (active)
same,AC50,[8],49.2 µM (active)
same,AC50,[9],84.1 µM (active)
C=CC(C)(CCC=C(C)C)OC(C)=O (centres undefined),outcome,[3],inactive
same,outcome,[10],inactive
same,outcome,[8],inactive
same,outcome,[9],inactive
CC(O)COc1ccccc1 (centres undefined),outcome,[3],inactive
same,outcome,[2],inactive
same,outcome,[7],inactive
same,outcome,[4],inactive
O=C(c1ccccc1)c1ccccc1,outcome,[1],inactive
same,outcome,[7],inactive
c1ccc2c(c1)CCC2,outcome,[2],inactive
CCCCc1ccc2ccccc2c1S(=O)(=O)O,outcome,[3],inactive
same,AC50,[7],13.3 µM (active)
same,outcome,[4],inactive
same,outcome,[8],inactive
same,outcome,[9],inactive
Oc1cccc2c(O)cccc12,AC50,[1],25 µM (active)
same,outcome,[2],inactive
O=C1OC2(c3ccccc31)c1cc(I)c(O)c(I)c1Oc1c2cc(I)c(O)c1I,AC50,[6],0.953 µM (active)
same,AC50,[2],0.566 µM (active)
CCCCCCCCCCCCCCCCCC[N+](C)(C)Cc1ccccc1,outcome,[1],inactive
same,AC50,[6],7.73 µM (active)
same,AC50,[2],2.49 µM (active)
N=C(N)c1ccc(OCCCCCOc2ccc(C(=N)N)cc2)cc1,outcome,[5],inactive
same,AC50,[1],4.11 µM (active)
same,AC50,[2],0.725 µM (active)
same,outcome,[8],inactive
same,outcome,[9],inactive
CCCCCCCCCCCC(=O)O,outcome,[3],inactive
same,outcome,[4],inactive
CCCCCCCCCC=CCC1CC(=O)OC1=O (centres undefined),AC50,[3],25 µM (active)
same,AC50,[7],21.2 µM (active)
same,outcome,[4],inactive
same,outcome,[8],inactive
same,outcome,[9],inactive
C[C@]12CC[C@@H]3c4ccc(O)cc4CC[C@H]3[C@@H]1C[C@@H](O)[C@@H]2O,AC50,[1],15.4 µM (active)
same,AC50,[4],0.03 µM (active)
NC(=NCCCCCCN=C(N)/N=C(\N)Nc1ccc(Cl)cc1)/N=C(\N)Nc1ccc(Cl)cc1,AC50,[1],0.458 µM (active)
same,AC50,[6],0.322 µM (active)
same,AC50,[2],0.356 µM (active)
same,AC50,[10],137 nM (active) and 292 nM (active)
same,outcome,[7],inactive
same,AC50,[8],24.5 µM (active)
same,AC50,[9],28.6 µM (active)
Clc1ccc(Nc2nnc(Cc3ccncc3)c3ccccc23)cc1,AC50,[1],0.987 µM (active)
same,outcome,[6],inactive
same,AC50,[2],0.898 µM (active)
CCCCN(C)C,outcome,[1],inactive
NCc1cccc(CN)c1,AC50,[10],6340 nM (active)
same,outcome,[4],inactive
same,outcome,[8],inactive
same,outcome,[9],inactive
Cc1cc(C(C)(C)C)c(O)c(C(C)(C)C)c1,outcome,[4],inactive
NS(=O)(=O)O,outcome,[4],inactive
Cc1ccc(S(=O)(=O)O)cc1,outcome,[4],inactive
O=S(=O)(O)c1ccccc1,outcome,[4],inactive
CCCCCCCCCCCCCCC,outcome,[2],inactive
same,outcome,[4],inactive
Nc1cc(Cl)c(-c2cc(Cl)c(N)cc2Cl)cc1Cl,AC50,[10],389 nM (active)
C[C@]12CC[C@@H]3c4ccc(O)cc4CC[C@H]3[C@@H]1CC[C@@H]2OC(=O)CCC1CCCC1,AC50,[10],45.2 nM (active)
COc1cc([N+](=O)[O-])ccc1N,outcome,[7],inactive
same,AC50,[4],28.4 µM (active)
same,outcome,[8],inactive
same,outcome,[9],inactive
CCc1ccccc1O,outcome,[4],inactive
same,outcome,[8],inactive
same,outcome,[9],inactive
CC(C)(C)c1ccc(O)c(O)c1,AC50,[2],18.4 µM (active)
same,outcome,[2],inactive
CC(=O)Nc1ccc(O)cc1,outcome,[7],inactive
same,outcome,[4],inactive
C=Cc1ccc(O)c(OC)c1,AC50,[2],19.1 µM (active)
Oc1cc2ccccc2cc1O,outcome,[2],inactive
NCCN,outcome,[8],inactive
same,outcome,[9],inactive
CCCCCCc1ccc(N)cc1,AC50,[10],138 nM (active)
same,outcome,[7],inactive
same,outcome,[4],inactive
same,outcome,[8],inactive
same,outcome,[9],inactive
Cc1cc(Cc2cc(C)cc(C(C)(C)C)c2O)c(O)c(C(C)(C)C)c1,outcome,[4],inactive
same,outcome,[8],inactive
same,outcome,[9],inactive
